According to PubChem BioAssay (NCI):
Compounds without any hit were thinned out: in the full panel of roughly 83,000, 20% have a hit.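 Values shown are percent growth following 48 h exposure of cells in 96-well plates to a single concentration of compound; below 10 was considered active.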 Unmarked numbers belong to inactive results. Active and inactive are the calls of the source.

Key:
Assay in all cases: NCI-60 one-dose screen, 48 h (100 = growth as untreated, 0 = no growth, -100 = all killed)
Settings in all cases: 10 µM unless noted
[1] = tested on: BT-549 breast
[2] = tested on: MDA-MB-435 melanoma
[3] = tested on: SW-620 colon
[4] = tested on: MCF7 breast
[5] = tested on: HCC-2998 colon
[6] = tested on: KM12 colon
[7] = tested on: HCT-116 colon

SMILES | growth [1] | growth [2] | growth [3] | growth [4] | growth [5] | growth [6] | growth [7]
Cc1nc2c(nnn2-c2ccccc2)c2nc(-c3ccc(Cl)cc3)oc(=O)c12 | 107% | 106% | 107% | 95.2% | 111% | 113% | 
COc1cc(-c2nc3c(c(C)nc4c3nnn4-c3ccccc3)c(=O)o2)cc(OC)c1OC | 105% | 106% | 107% | 97.5% | 130% | 110% | 99.3%
Nc1nc2cc(O)ccc2n2cc3c(F)cccc3c12 |  | -8.3% (active) | 17.5% | -7.71% (active) | 58.5% | 35.3% | 15.1%
c1cc[c]([Bi]([c]2ccccc2)[c]2ccccc2)cc1 | 96.8% | 90.4% | 92.9% | 97.5% | 96.5% | 97.1% | 104%
Cc1c([C@H](C(Cl)Cl)[C@H](O)[C@H]2C[C@H](C)C(=O)O2)ccc2c1C(=O)[C@H]1[C@H]2C[C@@H](Br)[C@@]23O[C@@H](CO[C@H]2O)CC13C (stereo partly specified) | 37.6% | -40% (active) | 14.6% |  | 8.99% (active) | 2.99% (active) | 15.1%
O=C1c2ccccc2CCc2ccccc21 | 99% | 100% | 99.3% | 94.9% | 97.5% | 102% | 98.2%
C#CCCCCCCC[C@@H]1OC(=O)[C@H]([C@@H](C)CC)NC(=O)[C@@H]([C@@H](C)CC)NC(=O)CC(=O)[C@@H]1C | 104% | 107% | 101% | 99% | 109% | 105% | 94.8%
C=C1CCC2C3(C)COC(c4ccccc4)OC3CCC2(C)C1C/C=C1/C(=O)OCC1O (stereo unspecified) | 56.5% | 72.8% |  |  | 94.1% |  | 38.6%
O=C1CSC(c2ccccc2Cl)N1c1nnc(-c2ccncc2)o1 (stereo unspecified) | 116% | 99.6% | 99.6% |  | 97.9% | 105% | 85.5%
